The list is not random: actives were taken first. Their share in the collection is about 19%.
HT1080NT lethal: kills 2HG-producing HT-1080-NT fibrosarcoma cells; 360,000 compounds, 1.6% hits; AID 686970; HT-1080-NT fibrosarcoma viability, CellTiter-Glo ATP luminescence, 48 h; Potency, µM (series often up to 46.1 µM), for the others: top-dose activity, negative = less viability, usual class: cytotoxic;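 also: NT is the 2HG producing partner of a matched IDH1 knockdown line; potency is read from the fitted curve at half-maximal effect; 0% = DMSO-treated cells and -100% = media-only wells without cells; nearly all actives have a fitted effect of over 55% in size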
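HT-1080-NT; 750 cells/well; 5% FBS RPMI; 48 h compound, 37 degrees C; CellTiter-Glo luminescence; curve fitting and curve-class assignment.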
HT1080 IDH1KD tx: kills HT-1080 cells with IDH1 knockdown. 360,000 compounds, 2% hits. Potency, µM (doses to about 46.1 µM), for the others: top-dose activity, negative = toxicity, hits mostly cytotoxic. HT-1080 IDH1 knockdown viability, ATP luminescence, 48 h;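 also: potency is read from the fitted curve at half-maximal effect; 0% = DMSO wells and -100% = cell-free medium wells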
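Cytotoxicity counter-line: IDH1KD HT-1080, 48 h, CellTiter-Glo. Curves classed by r2, magnitude and activity.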
IL1B secr inh: inhibitors of inflammasome signaling (IL-1 beta secretion); 360,000 compounds, 4.7% hits; AID 743279; activity change, % at 57.5 µM; THP-1 LPS/ATP IL-1B secretion, AlphaLISA, 16 h; stronger effect = lower value; in the data active = activity change below about -50%; inconclusive = mostly about -30% to -49%
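THP-1 cells pretreated 1 hr with compounds (up to 57.5 uM final), then stimulated with LPS (250 ng/mL final) plus ATP (1.25 mM final); secreted IL-1B measured by AlphaLISA after 16 hr, decreased signal indicating inhibition.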
DT40 TDP1 CPT: DT40-hTDP1 cell growth loss with CPT; Potency, µM (highest dose often 46.2 µM), for inactives: at the top dose activity change, negative = growth inhibition, hits mostly inhibitors; 420,000 compounds, 12% hits; chicken DT40 Tdp1-/-;hTDP1 cells + 20 nM CPT, ATP luminescence, 48 h; also: potency is read from the fitted curve at half-maximal effect; nearly all actives have a fitted effect of over 55% in size
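Cell growth measured by CellTiter-Glo luminescence after a minimum 48 h, 37 C compound exposure with 20 nM CPT in Tdp1-knockout DT40 cells stably expressing hTDP1, seeded 400/well; qHTS titration format.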
ELG1 DNA repair: inhibitors of ELG1-dependent DNA repair in HEK293T cells; HEK293T ELG1-luciferase reporter, luminescence, 16 h; DNA damage induced by 5-fluorouridine; Potency, µM (titrated, usually from 46.1 µM), inactives show at the highest dose activity change, negative = inhibition, usual class: inhibitors; 330,000 compounds, 2.3% hits; AID 504467; also: potency is read from the fitted curve at half-maximal effect; nearly all actives have a fitted effect of over 55% in size
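DMSO vehicle served as the neutral condition. Each well held 2,000 cells given 5-fluorouridine plus compound; after 16 hr at 37 °C/5% CO2, ONE-Glo was added and luciferase measured 30 min later.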
TDP1 cell noCPT: qHTS for Inhibitors of human tyrosyl-DNA phosphodiesterase 1 (TDP1): qHTS in cells in absence of CPT. DT40 Tdp1-/- hTDP1 cells, no CPT, ATP luminescence, 48 h. Potency, µM (series often up to 46.2 µM), for the others: at the highest dose activity change, negative = growth inhibition, hits mostly inhibitors. 420,000 compounds, 15% hits. AID 686978, 2013; also: potency is read from the fitted curve at half-maximal effect; nearly all actives have a fitted effect of over 55% in size
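DT40 Tdp1-/-;hTDP1 cells, no CPT (DMSO vehicle only), 400 cells/well; compounds pin-transferred; ≥48 hr, 37 °C; CellTiter-Glo 30 min RT dark, luminescence read.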
The depositor's hits bear a star; [ ] = remark or other dose. Unless noted, calls follow the shape of the dose curve; as a rule, active = well fitted curve in the direction sought with a large enough effect; inconclusive = small, poorly fitted or top-dose-only effect, or another doubt; inactive = no such curve, though single readings can be large; an effect the other way counts as inactive or inconclusive. Unless noted, % is scaled to controls: 0 for no effect and ±100 for the full control effect.

O=c1oc2c3c4c(cc2c(C(F)(F)F)c1CCN1CCOCC1)CCCN4CCC3 was read as HT1080NT lethal -8%, HT1080 IDH1KD tx 0%, IL1B secr inh 78, DT40 TDP1 CPT 16µM*, ELG1 DNA repair -2% and TDP1 cell noCPT 16µM*.
Screening O=C(Oc1cccc2cccnc12)c1ccc(Br)o1 returned HT1080NT lethal 18%, HT1080 IDH1KD tx 13%, IL1B secr inh 13, DT40 TDP1 CPT -10%, ELG1 DNA repair -1% and TDP1 cell noCPT -18%.
`COc1cc(C(=O)N/N=C/c2ccccn2)cc(OC)c1OC` gave HT1080NT lethal inconclusive, HT1080 IDH1KD tx inconclusive, IL1B secr inh 82, DT40 TDP1 CPT 3.3µM*, ELG1 DNA repair inconclusive and TDP1 cell noCPT 4.6µM*.
COc1ccc(OC)c(NC(=O)c2cccc(N3C(=O)C4C5C=CC(C6CC56)C4C3=O)c2)c1 (stereo not given) was read as HT1080NT lethal inconclusive, HT1080 IDH1KD tx -5%, IL1B secr inh -3, DT40 TDP1 CPT 16µM*, ELG1 DNA repair inconclusive and TDP1 cell noCPT 12µM*.
For Cn1c(=O)c2c(nc(NCCc3ccccc3)n2Cc2ccc(F)cc2)n(C)c1=O the results were HT1080NT lethal -15%, HT1080 IDH1KD tx -25%, IL1B secr inh -5, DT40 TDP1 CPT 3.7µM*, ELG1 DNA repair 12µM* and TDP1 cell noCPT 5.2µM*.
Screening CCn1ncc(Cl)c1C(=O)NC(=S)Nc1c(C)cc(C)cc1[N+](=O)[O-] returned HT1080NT lethal -4%, HT1080 IDH1KD tx 2%, IL1B secr inh -20, DT40 TDP1 CPT inconclusive, ELG1 DNA repair -5% and TDP1 cell noCPT 23µM*.
`COc1cc(C2c3cc4c(cc3OC(N3CCCCC3)C2C)OCO4)cc(OC)c1O` (stereo not given) gave HT1080NT lethal -10%, HT1080 IDH1KD tx -21%, IL1B secr inh 25, DT40 TDP1 CPT inconclusive and TDP1 cell noCPT inconclusive.
For CC(=O)Nc1cccc(NC(=O)NC2CC(=O)N(c3ccc4c(c3)OCCO4)C2)c1 (stereo not given) the results were HT1080NT lethal -3%, HT1080 IDH1KD tx 0%, IL1B secr inh -2, DT40 TDP1 CPT -7% and TDP1 cell noCPT -1%.
Screening O=C(/C=C/c1ccco1)NCCc1ccccc1 returned HT1080NT lethal 16%, HT1080 IDH1KD tx 10%, IL1B secr inh 5, DT40 TDP1 CPT 5%, ELG1 DNA repair inconclusive and TDP1 cell noCPT -27%.
Screening CCOc1ccc(NC(=O)c2ccc(NC(=O)CCS(=O)(=O)c3cccs3)cc2)cc1 returned DT40 TDP1 CPT 2% and TDP1 cell noCPT -2%.
`CCOc1ncnc2c1sc1nc3c(cc12)COC(C)(C)C3` gave HT1080NT lethal 27%, HT1080 IDH1KD tx 13%, IL1B secr inh -9, DT40 TDP1 CPT 2% and TDP1 cell noCPT 6%.
`Cc1nc(SCC(=O)NCCN2C(=O)CSC2=O)nc(C)c1C` gave HT1080NT lethal -4%, HT1080 IDH1KD tx 0%, IL1B secr inh 3, DT40 TDP1 CPT -1%, ELG1 DNA repair 12% and TDP1 cell noCPT 2%.
For O=C(NCc1cccnc1)C1CCN(S(=O)(=O)c2cc(Cl)ccc2Cl)CC1 the results were HT1080NT lethal -9%, HT1080 IDH1KD tx -11%, IL1B secr inh 37, DT40 TDP1 CPT 7.3µM*, ELG1 DNA repair inconclusive and TDP1 cell noCPT inconclusive.
For Fc1ccccc1C1CC(c2ccco2)=Nc2ccccc2S1 (stereo not given) the results were HT1080NT lethal -14%, HT1080 IDH1KD tx -29%, IL1B secr inh -5, DT40 TDP1 CPT inconclusive, ELG1 DNA repair inconclusive and TDP1 cell noCPT 13µM*.
`O=Cc1cccc(C=O)c1` gave DT40 TDP1 CPT -3% and TDP1 cell noCPT -29%.
For Cc1ccc(S(=O)(=O)Nc2ccccc2)cc1C(=O)N1CCCC1 the results were HT1080NT lethal 2%, HT1080 IDH1KD tx 4%, IL1B secr inh 0, DT40 TDP1 CPT -4%, ELG1 DNA repair -10% and TDP1 cell noCPT -1%.
COc1cccc(Nc2nc(-c3sc(N)nc3C)cs2)c1 was read as HT1080NT lethal -5%, HT1080 IDH1KD tx 24%, IL1B secr inh 0, DT40 TDP1 CPT 23µM*, ELG1 DNA repair inconclusive and TDP1 cell noCPT inconclusive.
CC(=O)[C@H]1CC[C@H]2[C@@H]3C[C@H](C)C4=CC(=O)CC[C@]4(C)[C@H]3[C@@H](O)C[C@]12C was read as HT1080NT lethal 1%, HT1080 IDH1KD tx -2%, IL1B secr inh inconclusive, DT40 TDP1 CPT inconclusive, ELG1 DNA repair 0% and TDP1 cell noCPT inconclusive.
CN(C)c1cccc(C(=O)NCC2Cc3cccc(-c4cncnc4)c3O2)c1 (stereo not given) was read as DT40 TDP1 CPT -8%[9.04 µM] and TDP1 cell noCPT -26%.
CC(C)c1cccc(-c2csc(C(O)c3ccc(F)c(F)c3)n2)c1 (stereo not given) was read as HT1080NT lethal inconclusive, HT1080 IDH1KD tx inconclusive, IL1B secr inh -5, DT40 TDP1 CPT inconclusive and TDP1 cell noCPT inconclusive.
`O=C(NCC(c1ccc2c(c1)OCO2)N1CCN(c2ccccc2)CC1)C(=O)Nc1ccc(F)cc1` (stereo not given) gave DT40 TDP1 CPT -7% and TDP1 cell noCPT -23%.
O=C(CCCN1C(=O)/C(=C\c2cccs2)SC1=S)Nc1ccccc1O was read as HT1080NT lethal -12%, HT1080 IDH1KD tx -15%, IL1B secr inh -5, DT40 TDP1 CPT inconclusive and TDP1 cell noCPT inconclusive.
For O=C(CCC1CCCC1)NNC(=O)c1ccc(F)cc1 the results were HT1080NT lethal 4%, HT1080 IDH1KD tx -6%, IL1B secr inh 7, DT40 TDP1 CPT -1%, ELG1 DNA repair 30% and TDP1 cell noCPT -4%.
For CCOc1ccc(S(=O)(=O)NCc2ccccc2Cl)cc1C(N)=O the results were HT1080NT lethal 2%, HT1080 IDH1KD tx -9%, IL1B secr inh -58*, DT40 TDP1 CPT inconclusive, ELG1 DNA repair -7% and TDP1 cell noCPT inconclusive.
`COc1cc(OC)cc(-c2nc3ccccc3c(=O)n2OC(=O)c2ccccc2C)c1` gave HT1080NT lethal inconclusive, HT1080 IDH1KD tx inconclusive, IL1B secr inh -61*, DT40 TDP1 CPT inconclusive, ELG1 DNA repair inconclusive and TDP1 cell noCPT -26%.
Screening O=C(CSc1ccc2nnc(-c3ccncc3)n2n1)N1CCc2ccccc21 returned ELG1 DNA repair 8%.

High-throughput results: PubChem BioAssay, National Center for Advancing Translational Sciences (NCATS)
